Results filed as inconclusive are left out. Calls of active or inactive are those of the source. The calls were made as follows: active = hit-call score of the fitted dose curve at least 0.9, where 1 is the maximum; inconclusive = response in the unintended direction; inactive = score below 0.9.

The nature of this test: ATG_M_06_TRANS: Attagene TRANS-FACTORIAL HepG2 Assay for M06 Transcription Factor (Internal Marker) (AID 2282983). Particulars: HepG2 Attagene TRANS M06 internal marker reporter. As for the experimental part:
ATG_TRANS is a cell-based, multiplexed-readout assay that uses HepG2, a human liver cell line, with measurements taken at 24 hours after chemical dosing in a 24-well plate.ATG_M_06_TRANS is one of 30 assay component(s) measured or calculated from the ATG_TRANS assay. It is designed to make measurements of mRNA induction, a form of inducible reporter, as detected with fluorescence intensity signals by Reverse transcription polymerase chain reaction (RT-PCR) and Capillary electrophoresis technology.Data from the assay component ATG_M_06_TRANS was analyzed into 1 assay endpoint. This assay endpoint, ATG_M_06_TRANS, was analyzed in the positive analysis fitting direction relative to DMSO as the negative control and baseline of activity. Using a type of inducible reporter, measures of mRNA for gain-of-signal activity can be used to understand the background control at the transcription factor-level as they relate to the gene . Furthermore, this assay endpoint can be referred to as a secondary readout, because this assay has produced multiple assay endpoints where this one serves a background control function. To generalize the intended target to other relatable targets, this assay endpoint is annotated to the background measurement intended target family, where the subfamily is internal marker.
Human liver HepG2 cells are transiently transfected with multiple reporter transcription units (MRTUs) in 6-well plates using FuGene 6 reagent (Roche; 3 ml FuGene/1 mg DNA). The MRTU constructs are regulated by a cis-regulating element (promoter). […] A major difference between the CIS and TRANS system is that in CIS activities of endogenous TFs are measured, whereas the TRANS assay evaluates changes in activities of exogenous, chimeric NR-Gal4 proteins. […] At the end of 24 hour incubation, total RNA was isolated using TriZol reagent (Invitrogen). The isolated RNA is then reverse-transcribed using oligo(dT) primer and Mo-MLV reverse transcriptase (Invitrogen) with DNAse I (Ambion) treatment for 30 min. The one-tenth of the produced cDNA was amplified by PCR using Taq DNA polymerase (Invitrogen) and two reporter sequence-specific primers. The PCR products were fluorescently labeled by primer extension with 6-arboxyfluorescein (6-FAM) 5'-labeled reporter sequence-specific primer (2 min at 95 C, 20 s at 68 C and 10 min at 72 C) and these products were digested with 5U of HpaI (New England Biolabs) for 2h at 37 C. The fragments were purified using Qiaquick PCR columns (Qiagen), analyzed on an ABI 3130xL genetic analyzer (Applied Biosystems) with peak positions identified by using a set of X-rhodamine (ROX)-labeled MapMarker1000 molecular weight standards (BioVentures). The raw capillary electrophoresis data was processed using Attagraph software (Attagene).
Turning to `Brc1c(Br)c(Br)c(Oc2c(Br)c(Br)c(Br)c(Br)c2Br)c(Br)c1Br`, the compound was called inactive. As to `CCNc1nc(NCC)nc(SC)n1`, the compound was called inactive. Next, `CC(c1ccccc1)(c1ccc(O)cc1)c1ccc(O)cc1`: “inactive”; `BrCC(Br)c1ccccc1` (stereo not given): “inactive”; `Nc1ccc(N)cc1`: “inactive”. For `N#Cc1ccc(Cl)cc1`, the outcome was inactive. On to `ClCc1ccccc1CCl`, for which the compound was called inactive. Then `O=C(Cc1ccccc1)OCCc1ccccc1`, with “inactive”; and `Cc1cc(Cl)ccc1N`, with “inactive”.

Regarding `O=C1C=CC(=O)c2ccccc21`, the result was inactive. In the case of `c1ccc2c(c1)Oc1ccccc1O2`, the result was inactive. As to `CCOCn1c(-c2ccc(Cl)cc2)c(C#N)c(Br)c1C(F)(F)F`, the outcome was inactive. With `COc1nn(C(=O)NS(=O)(=O)c2ccccc2OC(F)(F)F)c(=O)n1C`, the compound was classed as inactive. Turning to `c1cc[c]([Sb]([c]2ccccc2)[c]2ccccc2)cc1`, the result was inactive.

Regarding `C=CC(Cl)CCl` (stereo not given), the compound was called inactive.

`CN(N=O)C(N)=O`: the outcome was inactive. With `CCCCN(CCCC)C(=S)S`, the compound was called inactive. Next, `Cc1ccc2nc3sc(=O)sc3nc2c1`: “inactive”. For the compound `CN(C1CCCCC1)C1CCCCC1`, the compound was called inactive. Next, `CCCCN(CCCCO)N=O`: “inactive”. Turning to `O=S(=O)(Oc1ccc(Cl)cc1)c1ccc(Cl)cc1`, the call was inactive. `COC(=O)Nc1cccc(OC(=O)Nc2cccc(C)c2)c1`: the call was inactive. With `CCCCC(CC)C(=O)Cl` (stereo not given), the compound was called inactive. For `C[CH2][Hg][S]c1ccccc1C(=O)O`, the compound was classed as inactive. Take `O=S(=O)(c1ccc(Cl)cc1)c1cc(Cl)c(Cl)cc1Cl`: the outcome was inactive. With `Fc1cccc(Cl)c1CCl`, the compound was called inactive. As to `O=C(NC(=O)c1c(F)cccc1F)Nc1cc(Cl)c(F)c(Cl)c1F`, the compound was called inactive. Next, `C=CC(=O)NC(C)(C)CC(C)=O`: “inactive”; `CCCCN(CCCC)C(=S)[S-].CCCCN(CCCC)C(=S)[S-].[Ni+2]`: “inactive”. Consider `CCOC(=O)Cc1ccccc1`, for which the outcome was inactive. Next, `CN(C)C(=S)S`: “inactive”; `CC(C)CP(=S)(S)CC(C)C`: “inactive”; `O=C(O)COc1cc(Cl)c(Cl)cc1Cl`: “inactive”. As for `CC(O)(CS(=O)(=O)c1ccc(F)cc1)C(=O)Nc1ccc(C#N)c(C(F)(F)F)c1` (stereo not given), the outcome was inactive. Then `COc1ccccc1N`, with “inactive”; and `O=C1C[C@@H]2OCC=C3CN4CC[C@]56c7ccccc7N1[C@H]5[C@H]2[C@H]3C[C@H]46`, with “inactive”. Take `Nc1ncn[nH]1`: the result was inactive. With `Cc1ccc(CCl)cc1`, the compound was called inactive. As to `Cc1c([N+](=O)[O-])c(C)c([N+](=O)[O-])c(C(C)(C)C)c1[N+](=O)[O-]`, the call was inactive. In the case of `CC(F)(F)CC(F)(F)F`, the compound was classed as inactive.

Source of the values: PubChem BioAssay (EPA / NIEHS).
